# Source: the supplement of paper PMC11732987, “Enantioselective OTUD7B fragment discovery through chemoproteomics screening and high-throughput optimisation” (Communications Chemistry, 2025)
# A number with no mark means an inactive call.
# How the values were obtained:
# Test in all cases: log2 ratio of Biotin-Ahx-Ub-VS probe labelling (fragment/DMSO); higher = less target engagement (more negative = stronger competition), active = hit call of the paper (q ≤ 0.05, log2 ratio ≤ -1)
# Settings in all cases: compound concentration: 200 uM; treatment time: 3 h
# [1] = molecular target: USP16 (UniProt Q9Y5T5)
# Method in brief: (§1)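 Global-median-normalised Spectronaut label-free quantities were compared by unpaired t-test, and values are average log2 ratios of fragment over vehicle. Only proteins with ≥2 unique peptides were used. HEK293T lysate (495 µg per sample) was treated in triplicate with fragment at 200 µM or vehicle for 3 h and then with Biotin-Ahx-Ub-VS at 0.5 µM final for 1 h. Labelled DUBs were then NeutrAvidin-enriched, digested with LysC and trypsin, and run by diaPASEF LC-MS/MS.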
# [2] = molecular target: T1, USP19 (UniProt O94966)
# T1 sequence (whole entry): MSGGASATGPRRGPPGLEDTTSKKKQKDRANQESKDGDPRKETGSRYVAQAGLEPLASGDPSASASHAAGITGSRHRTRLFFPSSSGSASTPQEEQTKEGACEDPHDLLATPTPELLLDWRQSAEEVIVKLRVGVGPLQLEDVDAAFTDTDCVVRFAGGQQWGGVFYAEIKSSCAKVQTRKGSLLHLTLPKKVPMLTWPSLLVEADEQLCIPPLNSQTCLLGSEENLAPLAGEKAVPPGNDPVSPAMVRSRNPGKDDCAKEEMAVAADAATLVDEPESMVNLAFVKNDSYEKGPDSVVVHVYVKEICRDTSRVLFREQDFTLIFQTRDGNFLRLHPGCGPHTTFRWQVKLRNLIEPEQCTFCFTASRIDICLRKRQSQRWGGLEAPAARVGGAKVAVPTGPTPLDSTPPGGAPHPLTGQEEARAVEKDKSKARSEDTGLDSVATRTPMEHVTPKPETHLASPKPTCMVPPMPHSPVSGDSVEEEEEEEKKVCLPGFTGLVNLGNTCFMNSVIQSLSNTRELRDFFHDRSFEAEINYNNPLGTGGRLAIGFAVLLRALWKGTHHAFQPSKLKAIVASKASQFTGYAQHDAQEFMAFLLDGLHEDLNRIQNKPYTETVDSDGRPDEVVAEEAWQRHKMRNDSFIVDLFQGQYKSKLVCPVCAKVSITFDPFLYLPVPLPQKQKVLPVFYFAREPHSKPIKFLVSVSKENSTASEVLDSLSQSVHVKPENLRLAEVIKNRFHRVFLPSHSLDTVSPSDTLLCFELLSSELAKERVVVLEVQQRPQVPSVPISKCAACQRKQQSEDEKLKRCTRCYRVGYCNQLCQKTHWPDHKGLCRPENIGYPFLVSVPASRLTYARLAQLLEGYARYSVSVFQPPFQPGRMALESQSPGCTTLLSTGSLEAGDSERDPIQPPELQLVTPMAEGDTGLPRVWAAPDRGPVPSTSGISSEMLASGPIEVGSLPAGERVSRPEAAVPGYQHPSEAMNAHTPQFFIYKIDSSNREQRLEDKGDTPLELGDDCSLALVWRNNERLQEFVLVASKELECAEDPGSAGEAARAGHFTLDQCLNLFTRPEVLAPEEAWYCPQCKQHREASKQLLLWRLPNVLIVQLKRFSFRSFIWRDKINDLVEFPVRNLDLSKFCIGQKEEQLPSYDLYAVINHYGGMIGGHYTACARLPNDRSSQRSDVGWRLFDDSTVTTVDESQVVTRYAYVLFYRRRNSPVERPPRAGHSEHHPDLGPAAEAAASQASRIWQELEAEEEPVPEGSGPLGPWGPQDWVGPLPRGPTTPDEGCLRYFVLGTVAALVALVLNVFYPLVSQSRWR
# Method in brief: as §1
# [3] = molecular target: USP24 (UniProt Q9UPU5)
# Method in brief: as §1
# [4] = molecular target: T2, USP25 (UniProt Q9UHP3)
# T2 sequence (whole entry): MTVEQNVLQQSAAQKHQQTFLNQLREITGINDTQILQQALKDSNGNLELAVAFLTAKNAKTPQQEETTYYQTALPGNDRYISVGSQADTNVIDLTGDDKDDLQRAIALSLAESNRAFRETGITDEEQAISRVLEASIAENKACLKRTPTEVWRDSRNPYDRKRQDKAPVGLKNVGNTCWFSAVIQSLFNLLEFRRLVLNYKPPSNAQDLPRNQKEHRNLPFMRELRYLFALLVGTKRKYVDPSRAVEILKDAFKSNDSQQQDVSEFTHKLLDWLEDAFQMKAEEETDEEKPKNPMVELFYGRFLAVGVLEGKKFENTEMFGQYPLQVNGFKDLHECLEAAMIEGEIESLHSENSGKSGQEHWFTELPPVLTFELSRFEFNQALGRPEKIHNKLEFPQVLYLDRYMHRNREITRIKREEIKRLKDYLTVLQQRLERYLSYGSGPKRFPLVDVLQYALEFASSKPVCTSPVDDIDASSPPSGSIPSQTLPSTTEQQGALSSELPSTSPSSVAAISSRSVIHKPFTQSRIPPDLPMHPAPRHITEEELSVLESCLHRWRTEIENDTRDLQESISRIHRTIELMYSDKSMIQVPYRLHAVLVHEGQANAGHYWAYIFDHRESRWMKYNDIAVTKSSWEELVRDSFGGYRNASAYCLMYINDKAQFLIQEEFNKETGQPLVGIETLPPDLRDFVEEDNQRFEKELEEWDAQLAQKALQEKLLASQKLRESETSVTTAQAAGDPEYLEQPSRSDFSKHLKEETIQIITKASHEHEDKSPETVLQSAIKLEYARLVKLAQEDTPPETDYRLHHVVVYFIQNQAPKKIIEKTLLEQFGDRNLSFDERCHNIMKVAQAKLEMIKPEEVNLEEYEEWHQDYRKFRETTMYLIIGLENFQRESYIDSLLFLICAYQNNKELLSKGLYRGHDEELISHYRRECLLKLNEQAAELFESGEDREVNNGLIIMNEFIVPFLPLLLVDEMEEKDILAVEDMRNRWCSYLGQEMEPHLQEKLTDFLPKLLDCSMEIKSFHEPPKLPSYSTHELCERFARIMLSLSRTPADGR
# Method in brief: as §1
# [5] = molecular target: T3, USP28 (UniProt Q96RU2)
# T3 sequence (whole entry): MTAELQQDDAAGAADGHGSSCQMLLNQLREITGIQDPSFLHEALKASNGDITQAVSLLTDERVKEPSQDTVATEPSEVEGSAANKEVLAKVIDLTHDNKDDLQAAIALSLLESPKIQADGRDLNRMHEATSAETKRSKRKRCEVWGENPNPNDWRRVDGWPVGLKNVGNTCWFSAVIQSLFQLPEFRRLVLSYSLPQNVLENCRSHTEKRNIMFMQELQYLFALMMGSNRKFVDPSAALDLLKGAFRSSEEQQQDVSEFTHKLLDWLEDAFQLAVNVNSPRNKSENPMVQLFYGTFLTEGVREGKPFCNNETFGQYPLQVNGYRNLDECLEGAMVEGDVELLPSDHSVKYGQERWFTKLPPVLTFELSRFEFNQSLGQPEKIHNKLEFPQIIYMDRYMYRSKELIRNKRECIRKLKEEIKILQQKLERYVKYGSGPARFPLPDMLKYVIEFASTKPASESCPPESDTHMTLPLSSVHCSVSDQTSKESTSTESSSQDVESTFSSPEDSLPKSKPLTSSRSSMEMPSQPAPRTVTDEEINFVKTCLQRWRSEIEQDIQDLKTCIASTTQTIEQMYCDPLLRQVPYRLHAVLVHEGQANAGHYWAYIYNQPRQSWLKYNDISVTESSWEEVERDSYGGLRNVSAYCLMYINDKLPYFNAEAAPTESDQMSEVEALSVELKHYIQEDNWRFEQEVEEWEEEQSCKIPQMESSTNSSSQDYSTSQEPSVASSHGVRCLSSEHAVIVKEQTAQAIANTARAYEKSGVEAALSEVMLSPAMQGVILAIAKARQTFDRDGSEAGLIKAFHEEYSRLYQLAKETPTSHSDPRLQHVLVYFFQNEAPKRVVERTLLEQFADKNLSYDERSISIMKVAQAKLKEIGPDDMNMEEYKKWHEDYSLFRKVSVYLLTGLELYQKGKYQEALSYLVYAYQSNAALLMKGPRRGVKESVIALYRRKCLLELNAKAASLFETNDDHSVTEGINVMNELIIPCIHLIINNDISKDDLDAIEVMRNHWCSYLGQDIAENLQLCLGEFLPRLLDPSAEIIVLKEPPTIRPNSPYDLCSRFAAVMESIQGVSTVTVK
# Method in brief: as §1
# USP16, sequence (Q9Y5T5 whole entry, looked up, the tested form may be a part): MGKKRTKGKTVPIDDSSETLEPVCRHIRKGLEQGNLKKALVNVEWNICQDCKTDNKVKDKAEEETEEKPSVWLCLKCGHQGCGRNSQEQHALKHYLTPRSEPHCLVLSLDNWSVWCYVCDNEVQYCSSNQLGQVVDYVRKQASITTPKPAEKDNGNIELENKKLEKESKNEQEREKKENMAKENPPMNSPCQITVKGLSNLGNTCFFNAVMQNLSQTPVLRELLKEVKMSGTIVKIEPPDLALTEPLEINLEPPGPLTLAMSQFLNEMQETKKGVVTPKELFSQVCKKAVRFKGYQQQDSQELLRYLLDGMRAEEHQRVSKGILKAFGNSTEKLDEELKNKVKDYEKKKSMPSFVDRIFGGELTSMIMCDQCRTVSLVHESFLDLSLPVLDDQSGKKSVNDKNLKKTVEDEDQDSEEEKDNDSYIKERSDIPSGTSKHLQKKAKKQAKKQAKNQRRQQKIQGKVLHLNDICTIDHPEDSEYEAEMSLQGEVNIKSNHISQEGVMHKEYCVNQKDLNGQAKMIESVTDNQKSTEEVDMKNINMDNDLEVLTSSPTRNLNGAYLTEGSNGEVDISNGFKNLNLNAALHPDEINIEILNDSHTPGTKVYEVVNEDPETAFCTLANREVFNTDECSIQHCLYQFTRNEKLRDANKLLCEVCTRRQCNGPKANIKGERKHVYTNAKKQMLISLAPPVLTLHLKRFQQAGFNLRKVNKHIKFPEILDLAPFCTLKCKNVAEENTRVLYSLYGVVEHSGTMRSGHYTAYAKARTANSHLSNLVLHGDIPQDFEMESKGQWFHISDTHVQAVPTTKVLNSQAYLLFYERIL
# USP24, sequence (Q9UPU5 whole entry): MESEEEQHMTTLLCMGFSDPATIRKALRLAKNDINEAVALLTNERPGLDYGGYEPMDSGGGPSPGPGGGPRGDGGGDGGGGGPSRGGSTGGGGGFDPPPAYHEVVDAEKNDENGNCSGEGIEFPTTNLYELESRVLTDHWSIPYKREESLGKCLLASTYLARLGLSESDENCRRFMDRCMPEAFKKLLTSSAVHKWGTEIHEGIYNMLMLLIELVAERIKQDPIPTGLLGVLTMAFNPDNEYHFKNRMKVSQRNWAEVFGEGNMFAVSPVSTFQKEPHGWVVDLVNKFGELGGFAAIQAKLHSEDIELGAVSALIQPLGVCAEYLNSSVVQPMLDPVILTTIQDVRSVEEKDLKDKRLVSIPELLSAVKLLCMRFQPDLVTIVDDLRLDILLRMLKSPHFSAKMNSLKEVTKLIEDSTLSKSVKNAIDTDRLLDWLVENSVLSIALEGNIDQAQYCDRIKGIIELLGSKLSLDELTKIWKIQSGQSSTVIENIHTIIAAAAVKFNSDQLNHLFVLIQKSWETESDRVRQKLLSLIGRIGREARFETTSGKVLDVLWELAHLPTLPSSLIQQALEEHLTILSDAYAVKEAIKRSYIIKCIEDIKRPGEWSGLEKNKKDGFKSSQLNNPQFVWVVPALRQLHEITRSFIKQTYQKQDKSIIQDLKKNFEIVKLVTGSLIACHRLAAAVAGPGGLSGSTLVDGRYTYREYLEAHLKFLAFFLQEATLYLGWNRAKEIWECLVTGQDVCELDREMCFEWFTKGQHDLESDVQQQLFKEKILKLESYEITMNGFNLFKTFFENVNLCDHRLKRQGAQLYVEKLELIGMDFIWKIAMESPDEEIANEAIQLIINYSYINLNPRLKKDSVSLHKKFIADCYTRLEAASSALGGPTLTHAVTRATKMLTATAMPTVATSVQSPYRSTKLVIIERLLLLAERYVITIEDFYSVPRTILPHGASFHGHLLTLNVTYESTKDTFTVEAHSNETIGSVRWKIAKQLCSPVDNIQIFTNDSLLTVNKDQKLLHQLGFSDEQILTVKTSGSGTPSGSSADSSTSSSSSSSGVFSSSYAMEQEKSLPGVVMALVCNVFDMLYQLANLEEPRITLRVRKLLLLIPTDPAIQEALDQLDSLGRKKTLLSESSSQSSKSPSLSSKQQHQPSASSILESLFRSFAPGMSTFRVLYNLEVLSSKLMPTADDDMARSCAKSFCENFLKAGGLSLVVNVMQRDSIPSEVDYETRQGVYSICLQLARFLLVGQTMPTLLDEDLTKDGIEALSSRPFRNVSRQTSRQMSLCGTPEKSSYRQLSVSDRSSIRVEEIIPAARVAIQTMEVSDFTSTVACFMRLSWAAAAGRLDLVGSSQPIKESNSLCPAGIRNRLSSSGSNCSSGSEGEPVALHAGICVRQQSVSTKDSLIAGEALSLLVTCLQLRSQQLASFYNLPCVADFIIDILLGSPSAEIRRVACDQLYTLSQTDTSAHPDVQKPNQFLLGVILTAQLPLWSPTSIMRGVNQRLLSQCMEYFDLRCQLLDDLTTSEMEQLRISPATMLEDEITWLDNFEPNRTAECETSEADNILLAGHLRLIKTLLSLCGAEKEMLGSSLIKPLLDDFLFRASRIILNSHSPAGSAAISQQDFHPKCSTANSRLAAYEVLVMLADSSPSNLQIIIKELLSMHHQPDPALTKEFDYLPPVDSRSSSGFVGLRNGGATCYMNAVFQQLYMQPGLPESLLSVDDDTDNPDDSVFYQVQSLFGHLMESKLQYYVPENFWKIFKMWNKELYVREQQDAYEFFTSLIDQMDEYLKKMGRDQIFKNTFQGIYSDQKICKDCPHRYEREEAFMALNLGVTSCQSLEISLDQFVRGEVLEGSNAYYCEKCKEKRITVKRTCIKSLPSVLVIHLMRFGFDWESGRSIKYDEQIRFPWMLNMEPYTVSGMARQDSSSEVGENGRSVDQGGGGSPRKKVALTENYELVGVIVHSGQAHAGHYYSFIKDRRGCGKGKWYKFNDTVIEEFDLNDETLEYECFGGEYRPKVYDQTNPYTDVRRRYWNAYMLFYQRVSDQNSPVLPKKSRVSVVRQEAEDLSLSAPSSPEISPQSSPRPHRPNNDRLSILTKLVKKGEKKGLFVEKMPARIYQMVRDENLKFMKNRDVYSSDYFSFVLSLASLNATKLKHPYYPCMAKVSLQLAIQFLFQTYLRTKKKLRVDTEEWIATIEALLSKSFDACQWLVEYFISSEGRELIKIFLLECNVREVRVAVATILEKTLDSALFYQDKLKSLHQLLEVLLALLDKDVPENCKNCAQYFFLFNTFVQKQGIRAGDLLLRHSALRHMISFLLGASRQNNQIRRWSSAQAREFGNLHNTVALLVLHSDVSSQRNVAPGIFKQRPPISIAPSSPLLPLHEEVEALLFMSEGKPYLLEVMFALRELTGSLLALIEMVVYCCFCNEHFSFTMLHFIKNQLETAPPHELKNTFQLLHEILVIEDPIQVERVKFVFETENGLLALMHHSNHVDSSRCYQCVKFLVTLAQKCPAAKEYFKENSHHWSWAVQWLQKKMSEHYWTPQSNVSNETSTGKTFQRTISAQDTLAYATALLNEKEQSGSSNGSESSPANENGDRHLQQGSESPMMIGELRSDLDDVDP
smiles,measurement,setting,value
O=C(CCl)Nc1cc2c(cc1Cl)OCCCO2,log2 ratio of Biotin-Ahx-Ub-VS probe labelling,[1],-0.508
same,log2 ratio of Biotin-Ahx-Ub-VS probe labelling,[2],0.113
same,log2 ratio of Biotin-Ahx-Ub-VS probe labelling,[3],0.00346
same,log2 ratio of Biotin-Ahx-Ub-VS probe labelling,[4],-2.47 (active)
same,log2 ratio of Biotin-Ahx-Ub-VS probe labelling,[5],-1.92 (active)
